From PubChem BioAssay (Tox21)
Results filed as inconclusive are left out. Where a call stands in place of a potency, no number is given. Calls of active or inactive are those of the source. Unless noted, calls follow the shape of the dose curve; as a rule, active = well fitted curve in the direction sought with a large enough effect in the repeat runs; inconclusive = weak or mixed curves; inactive = no such curve, though single readings can be large; an effect the other way counts as inactive or inconclusive.

Legend:
[1] = qHTS assay to identify small molecule agonists of the estrogen receptor alpha (ER-alpha) signaling pathway in the presence of an antagonist - cell viability counter screen (AID 1259386);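 also: cells exposed to compounds for 22 h at 37 °C before the viability read; nearly all actives have a fitted effect of over 30% in size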; also: potency is read from the fitted curve at half-maximal effect
How it was run: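 VM7Luc4E2, stripped-serum pre-culture 5 d; 24hr plating; +ICI-182,780 10.0nM final; cpds 15 conc, 22hr, 37C/5% CO2; CellTiter-Fluor added at 21hr, fluorescence 1hr later.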

[2] = biological target: Progesterone receptor (Homo sapiens) (UniProt P06401); test: qHTS assay to identify small molecule agonists of the progesterone receptor (PR) signaling pathway (AID 1346784; calls by dose curve; also: nearly all actives have a fitted effect of over 30% in size; also: potency is read from the fitted curve at half-maximal effect)
Chain of Progesterone receptor (Homo sapiens) (P06401 whole entry, looked up): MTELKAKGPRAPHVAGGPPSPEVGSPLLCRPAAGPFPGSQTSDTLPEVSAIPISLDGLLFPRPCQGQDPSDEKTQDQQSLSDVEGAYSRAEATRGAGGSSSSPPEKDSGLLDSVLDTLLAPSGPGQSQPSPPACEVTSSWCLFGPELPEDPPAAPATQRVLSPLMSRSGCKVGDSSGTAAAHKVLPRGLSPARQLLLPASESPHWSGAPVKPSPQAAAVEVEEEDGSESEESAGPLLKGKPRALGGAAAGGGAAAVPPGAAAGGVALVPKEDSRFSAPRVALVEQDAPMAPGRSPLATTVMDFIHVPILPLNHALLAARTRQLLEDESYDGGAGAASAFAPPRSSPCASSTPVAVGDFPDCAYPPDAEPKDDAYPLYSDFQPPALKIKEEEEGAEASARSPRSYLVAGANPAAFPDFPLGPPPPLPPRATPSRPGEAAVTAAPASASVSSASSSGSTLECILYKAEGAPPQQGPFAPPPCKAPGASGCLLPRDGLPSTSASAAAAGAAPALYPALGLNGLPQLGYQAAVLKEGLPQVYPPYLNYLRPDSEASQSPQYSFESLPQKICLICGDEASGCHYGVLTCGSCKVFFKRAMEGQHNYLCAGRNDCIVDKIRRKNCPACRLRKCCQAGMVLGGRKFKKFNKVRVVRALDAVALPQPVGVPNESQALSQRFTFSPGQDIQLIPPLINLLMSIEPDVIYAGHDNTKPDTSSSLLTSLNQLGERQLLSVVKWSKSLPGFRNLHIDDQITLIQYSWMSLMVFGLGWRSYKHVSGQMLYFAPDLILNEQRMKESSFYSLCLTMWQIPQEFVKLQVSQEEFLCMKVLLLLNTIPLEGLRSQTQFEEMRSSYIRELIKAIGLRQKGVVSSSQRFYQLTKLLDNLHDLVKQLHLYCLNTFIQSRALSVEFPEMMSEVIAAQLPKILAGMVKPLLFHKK
How it was run: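 The screen uses PR-UAS-bla HEK 293T cells in charcoal-stripped serum (2%). Compounds are applied for 16 hr at 37C after a 6 hr pre-incubation, and reporter activity is detected with a FRET beta-lactamase substrate after 2 hr at room temperature.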

[3] = biological target: Progesterone receptor (Homo sapiens) (UniProt P06401); test: qHTS assay to identify small molecule antagonists of the progesterone receptor (PR) signaling pathway (AID 1346795; active = well fitted inhibition curve with a large enough effect in the signal ratio in the repeat runs, not every such curve was filed as active; the % refers to the signal ratio; also: potency is read from the fitted curve at half-maximal effect)
How it was run: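 After 6 hr plating at 37C in 2% stripped-serum medium, PR-UAS-bla HEK293T cells got compounds, then 1 nM R5020. Sixteen hours later, LiveBLAzer substrate was applied for 2 hr at room temperature and fluorescence was recorded.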

[4] = qHTS assay to identify small molecule antagonists of the progesterone receptor (PR) signaling pathway - cell viability counter screen (AID 1346798); also: series mostly up to about 92 µM; nearly all actives have a fitted effect of over 50% in size
How it was run: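 Viability was determined by ATP-based luminescence (CellTiter-Glo) in PR-UAS-bla HEK293T cells cultured in 2% charcoal-stripped serum and incubated 16 hr with compounds under R5020 stimulation.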

[5] = qHTS assay to identify small molecule agonists of the progesterone receptor (PR) signaling pathway - cell viability counter screen (AID 1346799; calls by dose curve; also: nearly all actives have a fitted effect of over 45% in size)
How it was run: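 Viability was scored by ATP luminescence (CellTiter-Glo, 30 min, room temperature) in the same wells used for the reporter readout, after 16 hr compound exposure of PR-UAS-bla HEK293T cells.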

[6] = qHTS assay to identify small molecule antagonists of the TGF-beta/Smad signaling pathway - cell viability counter screen (AID 1346824); also: nearly all actives have a fitted effect of over 50% in size
How it was run: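 SBE-bla HEK 293T cells, incubated overnight, then compound plus 0.25 ng/mL TGF-beta1 (stock added) for 5 hr at 37 C. Viability was read in the same wells by CellTiter-Glo luminescence after 30 min at room temperature.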

[7] = qHTS assay to identify small molecule agonists of the TGF-beta/Smad signaling pathway - cell viability counter screen (AID 1346829); also: top concentration of the series differs between compounds; nearly all actives have a fitted effect of over 45% in size
How it was run: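 Luminescence from CellTiter-Glo, read after a 30 min room-temperature incubation, gives cell viability of SBE-bla HEK 293T cells treated 5 hr with compounds at 37 C.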

[8] = qHTS assay to identify small molecule agonists of the TGF-beta/Smad signaling pathway (AID 1346859; active = well fitted activation curve with a large enough effect in the signal ratio in the repeat runs, not every such curve was filed as active; the % refers to the signal ratio; also: series mostly up to about 77 µM)
How it was run: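 Dual-wavelength fluorescence (460/530 nm emission) quantified beta-lactamase expression under the Smad binding element in HEK 293T cells following 5 hr compound treatment at 37 C.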

[9] = biological target: Thyrotropin-releasing hormone receptor (Homo sapiens) (UniProt P34981); test: qHTS assay to identify small molecule antagonists of the thyrotropin-releasing hormone receptor (TRHR) signaling pathway (AID 1346877; active = well fitted inhibition curve with a large enough effect in the repeat runs, not every such curve was filed as active; also: series mostly up to about 51 µM)
Chain of Thyrotropin-releasing hormone receptor (Homo sapiens) (P34981 whole entry, looked up): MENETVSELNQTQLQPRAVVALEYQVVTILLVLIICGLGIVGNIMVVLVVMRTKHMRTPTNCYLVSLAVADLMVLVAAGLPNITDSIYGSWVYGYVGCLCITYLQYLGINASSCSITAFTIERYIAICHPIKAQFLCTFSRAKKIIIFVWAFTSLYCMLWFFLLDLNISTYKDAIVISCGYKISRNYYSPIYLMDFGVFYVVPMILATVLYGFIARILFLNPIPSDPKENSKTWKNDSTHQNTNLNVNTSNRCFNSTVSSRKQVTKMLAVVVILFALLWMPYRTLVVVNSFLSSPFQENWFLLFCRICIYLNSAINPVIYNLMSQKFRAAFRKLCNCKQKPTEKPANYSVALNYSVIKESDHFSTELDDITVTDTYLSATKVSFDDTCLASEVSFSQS
How it was run: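 Intracellular calcium fluorescence, read kinetically every second over 3 min, reports TRH-evoked signalling in HEK293 cells carrying TRHR. Test compounds were added 5 min ahead of a 1 nM TRH challenge.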

[10] = biological target: Thyrotropin-releasing hormone receptor (Homo sapiens) (UniProt P34981); test: qHTS assay to identify small molecule agonists of the thyrotropin-releasing hormone receptor (TRHR) signaling pathway (AID 1346891; calls by dose curve;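 also: HEK293 cells expressing TRHR with calcium dye readout; series mostly up to about 58 µM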)
How it was run: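 Kinetic fluorescence (3 min, 1 s intervals) reported intracellular calcium after compound transfer onto TRHR-Hek293 cells pre-loaded with dye for 2 h at 37 °C.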

Structure (SMILES) | Potency [1] | Potency [2] | Potency [3] | Potency [4] | Potency [5] | Potency [6] | Potency [7] | Potency [8] | Potency [9] | outcome [10]
COC(=O)c1ccccc1C | inactive | inactive | inactive | inactive | inactive | inactive | inactive | inactive | – | –
CC1(C)CC(O)CC(C)(C)N1 | inactive | inactive | inactive | inactive | inactive | inactive | inactive | inactive | inactive | inactive
CNc1ccc([N+](=O)[O-])cc1 | 34.4 µM (active) | inactive | 54.6 µM (active) | inactive | inactive | inactive | inactive | inactive | inactive | inactive
Cc1ccc(-c2ccccc2)cc1 | inactive | inactive | inactive | inactive | inactive | inactive | inactive | inactive | inactive | inactive
Clc1sc(Cl)c(Cl)c1Cl | inactive | inactive | inactive | inactive | inactive | inactive | inactive | inactive | inactive | inactive
CCCCCC/C=C\CCCCCCCC(=O)O | inactive | inactive | inactive | inactive | inactive | inactive | inactive | inactive | inactive | inactive
O=C1OC2(c3ccc(O)cc3Oc3cc(O)ccc32)c2ccc(N=C=S)cc21 | inactive | 0.879 µM (active) | inactive | inactive | inactive | inactive | inactive | inactive | – | –
O=C(O)Cc1ccc2c(c1)C(=O)c1ccccc1CO2 | inactive | inactive | inactive | inactive | inactive | inactive | inactive | – | – | –
CCc1ccc(Br)cc1 | inactive | inactive | inactive | inactive | inactive | inactive | inactive | inactive | – | –
Cc1ccc(N/N=c2\c(=O)cc/c(=N\Nc3ccc(S(=O)(=O)O)cc3)c2=O)c(C)c1 | 34.4 µM (active) | inactive | inactive | inactive | inactive | inactive | inactive | inactive | inactive | inactive
CCCCC(CC)COC(=O)CCCCC(=O)OCc1ccccc1 (configuration not stated) | inactive | inactive | inactive | inactive | inactive | inactive | inactive | inactive | – | –
C=CCn1c(=O)n(CC=C)c(=O)n(CC=C)c1=O | inactive | inactive | inactive | inactive | inactive | inactive | inactive | inactive | inactive | inactive
c1ccsc1 | inactive | inactive | inactive | inactive | inactive | inactive | inactive | inactive | inactive | inactive
CCC(C)[O-].CCC(C)[O-].CCOC(=O)/C=C(/C)[O-].[Al+3] | inactive | inactive | inactive | inactive | inactive | inactive | inactive | inactive | – | –
COc1cc(C)ccc1O | inactive | inactive | inactive | inactive | inactive | inactive | inactive | inactive | inactive | inactive
O=C(O)c1cccc(C(F)(F)F)c1 | inactive | inactive | inactive | inactive | inactive | inactive | inactive | inactive | – | –
NC(=S)NC(N)=S | inactive | inactive | inactive | inactive | inactive | inactive | inactive | inactive | inactive | inactive
COC(=O)c1ccccc1OC | inactive | inactive | inactive | inactive | inactive | inactive | inactive | inactive | inactive | inactive
Cc1ccc(C(C)C)cc2c(C)ccc1-2 | inactive | inactive | inactive | inactive | inactive | inactive | inactive | inactive | inactive | inactive
Cc1c(F)c(N2CCNC(C)C2)cc2c1c(=O)c(C(=O)O)cn2C1CC1 (configuration not stated) | inactive | inactive | inactive | inactive | inactive | inactive | inactive | – | – | –
Cc1c(C)c2c(c(C)c1O)CC[C@@](C)(CCC[C@H](C)CCC[C@H](C)CCCC(C)C)O2 | inactive | inactive | inactive | inactive | inactive | inactive | inactive | inactive | inactive | inactive
CCCCOC(=O)CO | inactive | inactive | inactive | inactive | inactive | inactive | inactive | inactive | inactive | inactive
O=c1[nH]c(=O)n([C@H]2C[C@H](O)[C@@H](CO)O2)cc1F | inactive | inactive | inactive | inactive | inactive | inactive | inactive | inactive | inactive | inactive
O=C(O)Cc1ccccc1Nc1c(Cl)cccc1Cl | inactive | inactive | inactive | inactive | inactive | inactive | inactive | inactive | inactive | inactive
